Source: PubChem BioAssay
p53 PUMA act: mutant p53 pathway re-activators, primary screen, cell-based, SW480, luciferase, single point, HTS | SW480 PUMA-promoter luciferase, p53 mutant reactivation | activation, % at 9.98 µM | hit rate 1.5% among 28,000 | AID 624151, 2012; in the data active means activation above about 52%
STK33 inh: STK33 kinase inhibitors, primary screen, biochemical, luminescence, ADP-Glo, MBP substrate | inhibition, % at 12.5 µM | hit rate 0.44% among 27,000 | AID 2322, 2010; in the data active means inhibition above about 20%
ID4 binder: binders of human ID4 protein, primary screen, biochemical, small molecule microarray, single point; DNA-binding protein inhibitor ID-4 (Homo sapiens), P47928; hit rate 1.2% among 31,000; calls only; AID 624137, 2012; Flag-ID4 binding, fluorescence F/B; call rule not given here;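 further: a binder raises fluorescence above local background on the spot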
Target sequence (P47928 whole entry, looked up): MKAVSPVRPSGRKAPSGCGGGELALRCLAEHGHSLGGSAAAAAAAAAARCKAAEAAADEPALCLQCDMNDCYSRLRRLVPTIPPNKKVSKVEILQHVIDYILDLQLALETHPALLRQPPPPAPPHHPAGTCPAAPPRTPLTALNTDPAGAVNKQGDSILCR
* marks the source's active call; other numbers are inactive results; i = inactive; ? = inconclusive; . = no result given; + = active, no number. Hits are enriched below; roughly 2% of the tested compounds scored in any of these assays.

SMILES | p53 PUMA act | STK33 inh | ID4 binder
CNC[C@@H]1Oc2ccc(NC(=O)Cc3cn(C)c4ccccc34)cc2CC(=O)N([C@@H](C)CO)C[C@H]1C | -4 | . | +
CCC(C)c1ccccc1OCC(=O)Nc1ccccc1C#N (centres undefined) | -24 | -2 | i
Cc1scc(C(=O)Nc2cccc(Cn3cccn3)c2)c1-c1ccccc1 | -28 | 2 | +
Cc1ccccc1NC(=O)CC(C(=O)O)N1CCOCC1 (centres undefined) | -10 | 3 | i
COc1cc2c(cc1C(F)(F)F)N(C(=O)Nc1cc(F)cc(-c3cccnc3)c1)CC2 | -70 | . | i
C=CCN1C(=O)[C@]2(O[C@H](CCO)[C@@H]([Si](C)(C)c3ccc(OC)cc3)[C@@H]2C)c2cc(NC(C)=O)ccc21 | . | 4 | .
COC(=O)c1cccc(-n2c(CCC(=O)O)ccc2-c2cccs2)c1 | 63* | 4 | i
Cn1cc(C2=C(c3cn(CCCSC(=N)N)c4ccccc34)C(=O)NC2=O)c2ccccc21 | . | 106* | .
Cn1c(NCc2ccco2)nc2c1c(=O)n(Cc1ccc(Cl)cc1)c(=O)n2C | 3 | 3 | i
O=C(COc1ccc([N+](=O)[O-])cc1)Nc1ccc(-c2nc3ccccc3o2)cc1 | 26 | 2 | i
CN1CCN(S(=O)(=O)c2ccc(Sc3nc4ccccc4[nH]3)c3nsnc23)CC1 | -5 | -2 | +
COc1ccc(CCC(=O)c2ccc(OC)cc2O)cc1 | 59* | -2 | i
COc1ccc(-c2nc3ccccc3s2)cc1NC(=O)COc1ccccc1[N+](=O)[O-] | 28 | -4 | i
COc1cc2c(c(OC)c1OC)CCc1cc(O)c(O)cc1-2 | 1 | 21* | .
CN(C)CCCCCCNC(=O)[C@H]1C[C@H]2C(=O)N3CCC[C@H]3C(=O)N2[C@H]1c1cccc(OCCO)c1 | . | -3 | +
O=C(NCCN1CCOCC1)c1cc2cc(Br)ccc2oc1=O | -5 | 0 | i
COc1ccc(NC(=O)Nc2ccc3c(c2)CC(=O)N([C@@H](C)CO)C[C@H](C)[C@H](CN(C)Cc2ccc4c(c2)OCO4)O3)cc1 | . | 5 | .
COc1cc(S(=O)(=O)NCc2ccccn2)ccc1Br | -6 | 1 | i
Cc1ccc2oc(-c3ccc(Cl)c(NC(=O)COc4ccc(C)c(C)c4)c3)nc2c1 | -9 | 3 | i
COC(=O)CSc1nc2ccccc2[nH]1 | . | -1 | .
COc1c(N2CCNC(C)C2)c(F)cc2c(=O)c(C(=O)O)cn(C3CC3)c12 (centres undefined) | . | 3 | +
COc1ccc(-c2cc(=O)c3ccc(OC)cc3o2)cc1 | 66* | 4 | .
O=[N+]([O-])c1ccccc1CN1CCN(CCO)CC1 | 3 | 2 | +
Cc1ccc(-c2nc3ccccc3o2)cc1NC(=O)COc1ccccc1 | -11 | 0 | i
Cc1ccc2nc(-c3cccc(Br)c3)cc(C(=O)NCc3cccnc3)c2c1 | 58* | -2 | i
SMILES | p53 PUMA act | STK33 inh | ID4 binder
C[C@H]1CN([C@@H](C)CO)C(=O)Cc2cc(NC(=O)Nc3cccc4ccccc34)ccc2O[C@H]1CN(C)C | . | -1 | .
CNC[C@@H]1OCCCC[C@H](C)Oc2ccc(NC(=O)Nc3ccc4c(c3)OCO4)cc2C(=O)N([C@H](C)CO)C[C@@H]1C | 5 | . | i
Cc1cc(OCC(=O)Nc2ncn[nH]2)ccc1Cl | 78* | 0 | i
COc1cccc(C=NC=Nc2cccc(OC)c2)c1 | 38 | . | i
COc1cc(/C=C/C(=O)NCCSc2c[nH]c3ccccc23)cc(OC)c1OC | 2 | . | i
O=C(COc1ccccc1)NC(=S)Nc1cccc(NC(=O)c2ccccc2Cl)c1 | -12 | 4 | i
CC(C)(C)c1cc(C(F)(F)F)c(C#N)c(SCC(=O)Nc2sc3c(c2C#N)CCCC3)n1 | -29 | -1 | i
C=CCOC(=O)[C@H]1[C@@H]2C(=O)O[C@@H](c3ccccc3)[C@@H](c3ccccc3)N2[C@@H](c2ccc(OCCOC(=O)[C@H]3C[C@H]4C(=O)N[C@@H](Cc5ccccc5)C(=O)N4[C@H]3c3ccc(O)cc3)cc2)[C@]12C(=O)Nc1ccccc12 | . | 17 | i
COc1cc(OC)c(NC(=O)CN(C)S(=O)(=O)c2ccc(Br)cc2)cc1Cl | -1 | 7 | i
CCOc1ccccc1CNCc1ccccn1 | 10 | -6 | i
Fc1ccc(-c2cn3cccc(OCc4ccc(Cl)c(Cl)c4)c3n2)cc1 | 41 | . | i
c1ccc2[nH]c(SCCCN3CCCCC3)nc2c1 | -6 | . | +
COc1cc(-c2nnc(SCC(=O)c3ccco3)n2C)cc(OC)c1OC | . | 0 | .
CC1CC(=O)[C@]2(C)CC[C@]3(C)C(C(=O)C(O)C4[C@@]5(C)CC[C@H](O)C(C)(C(=O)O)C5CC[C@]43C)C2C1C (some centres undefined) | -87 | 0 | .
CCOC(=O)c1ccccc1NC(=O)C(C)Oc1ccc2c(C)cc(=O)oc2c1 (centres undefined) | -28 | 1 | i
CC(=O)c1ccc(NC(=O)CSc2nc3ccc(NC(=O)c4ccccc4Cl)cc3s2)cc1 | 81* | 7 | i
CCOC(=O)c1c(NC(=O)c2nc3ncccn3n2)sc2c1CCC(C)C2 (centres undefined) | 9 | 2 | i
O=C(NCc1ccc(F)cc1)[C@H]1C[C@H]2C(=O)NCC(=O)N2[C@H]1c1cccc(OCCO)c1 | . | -6 | i
O=C1C=CC(O)(/C=C/C(=O)OC[C@H]2O[C@@H](Oc3ccc(O)cc3)[C@H](O)[C@@H](OC(=O)/C=C/C3(O)C=CC(=O)C=C3)[C@@H]2O)C=C1 | 18 | 52* | i
CC(=O)c1cccc(NC(=O)COc2ccccc2C(=O)Nc2ccccc2C#N)c1 | 4 | 3 | i
O=S(=O)(N[C@@H]1CCCN(Cc2ccc(OCCO)cc2)C1)c1cccc2cccnc12 | . | -8 | +
CCc1nc2sc3c(c2c2nnc(SCC(=O)Nc4ccccc4)n12)CCC3 | 6 | 1 | i
C[C@@H]1CN([C@@H](C)CO)C(=O)c2cccc(NC(=O)c3nc4ccccc4s3)c2O[C@H]1CN(C)C(=O)Nc1cccc2ccccc12 | -6 | . | i
Oc1cc(O)cc(/C=C/c2ccc(O)c(O)c2)c1 | . | 74* | .
Cc1cc(=O)[nH]c(SCCOc2cccc(Oc3ccccc3)c2)n1 | -11 | -1 | i
SMILES | p53 PUMA act | STK33 inh | ID4 binder
O=C(COc1ccc([N+](=O)[O-])cc1)Nc1ccc(-c2nc3ccccc3s2)c(Cl)c1 | 4 | 7 | i
COc1cc(SC)ccc1-c1nc2ccncc2[nH]1 | 59* | 12 | i
NC(=O)c1c(NC(=O)CSc2ncn[nH]2)sc2c1CCC2 | -3 | 7 | +
Cc1ccc(S(=O)(=O)NC2c3cccc4cccc(c34)C2Sc2nnnn2-c2ccccc2)cc1 (centres undefined) | -14 | 11 | i
COc1cccc(-c2cc(C(F)(F)F)n3nc(C(=O)Nc4cc(C)nn4-c4ccccc4)cc3n2)c1 | 9 | 1 | i
CSc1c(C#N)c(-c2ccc(Cl)cc2)nn1C | . | 3 | .
CN(C)c1ccc(C(=C2C=CC(=[N+](C)C)C=C2)c2ccc(N(C)C)cc2)cc1 | . | 76* | .
Cc1cc(C(F)(F)F)nn1CCCNC(=O)c1cc(-c2ccccc2)nc2ccccc12 | -4 | -5 | i
CC(C)(OC(=O)c1ccccc1)[C@@H]1Cc2cc3ccc(=O)oc3cc2O1 | 13 | -1 | i
Cc1ccc([N+](=O)[O-])c(OCCSc2ncccn2)c1 | ? | 3 | i
COC(=O)c1cccc(NC(=O)COc2ccc(OC)cc2)c1C | 6 | -5 | i
C[C@@H]1CCCCO[C@@H](CN(C)C(=O)CCCN(C)C)[C@@H](C)CN([C@H](C)CO)C(=O)c2cc(NS(=O)(=O)c3ccccc3)ccc2O1 | 3 | 2 | +
CCn1c2ccccc2c2nnc(SCC(N)=O)nc21 | -6 | 6 | i
